In ChEMBL document CHEMBL2218924, “A broad activity screen in support of a chemogenomic map for kinase signalling research and drug discovery” (Biochem J, 2013) one finds residual activity data, which are given here for 15 compounds.

The first assay deals with Receptor tyrosine-protein kinase erbB-4 (Homo sapiens) (UniProt Q15303). Conditions: at 10 µM.
Sequence of Receptor tyrosine-protein kinase erbB-4 (Homo sapiens) (Q15303 whole entry): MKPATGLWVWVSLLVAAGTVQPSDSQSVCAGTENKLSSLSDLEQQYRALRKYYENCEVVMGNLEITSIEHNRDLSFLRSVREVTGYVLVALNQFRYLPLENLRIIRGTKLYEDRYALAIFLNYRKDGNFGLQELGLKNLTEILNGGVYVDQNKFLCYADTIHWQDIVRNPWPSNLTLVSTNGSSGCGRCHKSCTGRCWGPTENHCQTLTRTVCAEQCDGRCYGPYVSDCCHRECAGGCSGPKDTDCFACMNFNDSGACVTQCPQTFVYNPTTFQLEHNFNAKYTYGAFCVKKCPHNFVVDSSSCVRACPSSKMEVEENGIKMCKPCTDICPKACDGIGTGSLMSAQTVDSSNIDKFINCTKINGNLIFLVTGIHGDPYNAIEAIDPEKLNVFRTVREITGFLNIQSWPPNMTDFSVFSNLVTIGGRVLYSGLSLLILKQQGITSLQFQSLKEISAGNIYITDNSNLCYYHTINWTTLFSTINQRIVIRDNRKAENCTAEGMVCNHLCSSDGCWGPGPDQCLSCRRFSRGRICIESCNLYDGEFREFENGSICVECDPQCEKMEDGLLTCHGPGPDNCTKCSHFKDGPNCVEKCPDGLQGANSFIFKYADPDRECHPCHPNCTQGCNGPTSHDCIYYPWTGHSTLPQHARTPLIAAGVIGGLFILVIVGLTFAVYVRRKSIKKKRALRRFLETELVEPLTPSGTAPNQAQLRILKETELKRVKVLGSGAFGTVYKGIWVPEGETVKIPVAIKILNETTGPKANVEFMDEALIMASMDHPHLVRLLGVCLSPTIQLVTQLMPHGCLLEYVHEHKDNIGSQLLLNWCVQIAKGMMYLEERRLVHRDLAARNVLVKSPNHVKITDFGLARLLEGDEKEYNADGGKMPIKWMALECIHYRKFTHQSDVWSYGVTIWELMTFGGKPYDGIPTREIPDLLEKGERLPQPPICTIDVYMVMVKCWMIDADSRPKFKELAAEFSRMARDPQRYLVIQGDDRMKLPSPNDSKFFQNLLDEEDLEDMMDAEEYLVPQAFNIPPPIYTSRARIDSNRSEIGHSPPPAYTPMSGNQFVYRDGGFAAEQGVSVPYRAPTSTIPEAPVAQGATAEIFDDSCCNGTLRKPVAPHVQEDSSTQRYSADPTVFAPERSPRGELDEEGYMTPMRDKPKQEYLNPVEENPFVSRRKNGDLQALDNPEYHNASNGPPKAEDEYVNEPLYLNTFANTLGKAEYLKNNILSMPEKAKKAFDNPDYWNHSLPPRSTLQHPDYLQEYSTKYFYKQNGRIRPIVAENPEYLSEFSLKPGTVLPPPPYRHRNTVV
For `CCn1cnc2c(Nc3cccc(Cl)c3)nc(N[C@@H]3CCCC[C@@H]3N)nc21`, the residual activity worked out at 68%.

Regarding `O=c1[nH]c2ccccc2n1C1CCN(Cc2ccc(-c3nc4cc5[nH]cnc5cc4nc3-c3ccccc3)cc2)CC1`, the residual activity stood at 61%.

Turning to `O=C1Nc2ccc3ncsc3c2/C1=C/c1c[nH]cn1`, the residual activity was 102%.

For `CCc1nc(-c2ccc(OC)cc2)[nH]c1-c1ccncc1`, the residual activity was 108%.

For `c1cc(-c2cnn3cc(-c4ccc(OCCN5CCCCC5)cc4)cnc23)ccn1`, the residual activity is 100%.

In the case of `COc1ccc2c(c[n+](C)c3c4cc5c(cc4ccc23)OCO5)c1OC`, the residual activity stood at 79%.

Turning to `CC(C)(C)c1cc(C=C(C#N)C#N)cc(Br)c1O`, the residual activity worked out at 132%.

On to `COC(=O)[C@@]1(O)C[C@H]2O[C@]1(C)n1c3ccccc3c3c4c(c5c6ccccc6n2c5c31)C(=O)NC4`, for which the residual activity is 19%.

On to `N/C(=N\[N+](=O)[O-])N/N=C\c1ccc(-c2cccc([N+](=O)[O-])c2)o1`, for which the residual activity is 88%.

Consider `O=[N+]([O-])/C=C/c1ccc2c(c1)OCO2`, for which the residual activity came out at 101%.

Consider `C[S+]([O-])c1ccc(-c2nc(-c3ccc(F)cc3)c(-c3ccncc3)[nH]2)cc1` (stereo unspecified), for which the residual activity is 82%.

Take `COc1cc(OC)c(/C=C2\C(=O)Nc3ccccc32)c(OC)c1`: the residual activity was 106%.

For the next assay, the target named is Focal adhesion kinase 1 (Homo sapiens) (UniProt Q05397). Conditions: at 1 µM.
Sequence of Focal adhesion kinase 1 (Homo sapiens) (Q05397 2-1052 limits assumed): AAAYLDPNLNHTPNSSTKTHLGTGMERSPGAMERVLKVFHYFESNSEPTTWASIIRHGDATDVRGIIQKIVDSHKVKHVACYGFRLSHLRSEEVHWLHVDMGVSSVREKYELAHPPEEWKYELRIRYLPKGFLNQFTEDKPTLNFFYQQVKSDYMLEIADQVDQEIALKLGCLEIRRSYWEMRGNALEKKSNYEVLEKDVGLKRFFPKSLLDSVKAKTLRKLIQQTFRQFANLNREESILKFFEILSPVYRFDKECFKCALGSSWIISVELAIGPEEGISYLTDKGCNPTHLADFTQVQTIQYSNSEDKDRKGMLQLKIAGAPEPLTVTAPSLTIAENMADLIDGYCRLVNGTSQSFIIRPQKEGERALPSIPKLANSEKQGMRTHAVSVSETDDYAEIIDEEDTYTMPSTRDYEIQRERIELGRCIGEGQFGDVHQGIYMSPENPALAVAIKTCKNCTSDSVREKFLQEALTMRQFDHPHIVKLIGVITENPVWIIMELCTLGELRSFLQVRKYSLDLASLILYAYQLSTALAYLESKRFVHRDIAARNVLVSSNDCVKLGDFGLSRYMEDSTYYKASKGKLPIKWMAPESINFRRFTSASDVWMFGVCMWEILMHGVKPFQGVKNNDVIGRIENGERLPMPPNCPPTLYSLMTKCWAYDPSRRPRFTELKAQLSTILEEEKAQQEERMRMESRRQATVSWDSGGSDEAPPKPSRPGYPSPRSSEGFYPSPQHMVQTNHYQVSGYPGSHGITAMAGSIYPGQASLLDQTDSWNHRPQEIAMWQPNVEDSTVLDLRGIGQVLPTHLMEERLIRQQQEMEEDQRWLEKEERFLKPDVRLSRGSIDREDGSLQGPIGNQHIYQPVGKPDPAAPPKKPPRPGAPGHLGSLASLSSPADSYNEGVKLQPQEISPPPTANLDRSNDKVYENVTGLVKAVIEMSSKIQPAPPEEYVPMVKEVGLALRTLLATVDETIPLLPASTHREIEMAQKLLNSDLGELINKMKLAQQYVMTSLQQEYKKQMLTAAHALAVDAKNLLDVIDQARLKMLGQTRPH
On to `CCn1cnc2c(Nc3cccc(Cl)c3)nc(N[C@@H]3CCCC[C@@H]3N)nc21`, for which the residual activity amounted to 53%.

Consider `CC(C)[C@H](CO)Nc1nc(Nc2cccc(Cl)c2)c2ncn(C(C)C)c2n1`, for which the residual activity was 65%.

For the compound `COc1cc2ncnc(Nc3ccc(OCc4ccccc4)cc3)c2cc1OC`, the residual activity was determined as 136%.

For `O=c1[nH]c2ccccc2n1C1CCN(Cc2ccc(-c3nc4cc5[nH]cnc5cc4nc3-c3ccccc3)cc2)CC1`, the residual activity was found to be 143%.

As for `O=C1Nc2ccc3ncsc3c2/C1=C/c1c[nH]cn1`, the residual activity turned out to be 73%.

For the compound `CCc1nc(-c2ccc(OC)cc2)[nH]c1-c1ccncc1`, the residual activity was determined as 115%.

Consider `c1cc(-c2cnn3cc(-c4ccc(OCCN5CCCCC5)cc4)cnc23)ccn1`, for which the residual activity came out at 123%.

As to `COc1ccc2c(c[n+](C)c3c4cc5c(cc4ccc23)OCO5)c1OC`, the residual activity was found to be 140%.

`COc1ccc2c(c1)/C(=C/c1cnc[nH]1)C(=O)N2`: the residual activity was 99%.

For the compound `CC(C)(C)c1cc(C=C(C#N)C#N)cc(Br)c1O`, the residual activity was determined as 149%.

In the case of `COC(=O)[C@@]1(O)C[C@H]2O[C@]1(C)n1c3ccccc3c3c4c(c5c6ccccc6n2c5c31)C(=O)NC4`, the residual activity came to 39%.

Regarding `O=[N+]([O-])/C=C/c1ccc2c(c1)OCO2`, the residual activity came to 141%.

For `C[S+]([O-])c1ccc(-c2nc(-c3ccc(F)cc3)c(-c3ccncc3)[nH]2)cc1` (stereo unspecified), the residual activity was found to be 125%.

Turning to `COc1cc(OC)c(/C=C2\C(=O)Nc3ccccc32)c(OC)c1`, the residual activity came to 92%.

What is called residual activity is the signal under treatment as a percentage of the control signal.
